The first experiment relates to Plasmodium falciparum. The experiment is described as follows: GSK_TCMDC: Inhibition of Plasmodium falciparum 3D7 in whole red blood cells, using parasite LDH activity as an index of growth. Test compounds present at 2uM. The class given is functional.
Turning to `Nc1ncc(-c2ccc(F)cc2)cc1-c1nc2ccc(Cl)cc2[nH]1`, the Inhibition (commonly how much of the control response was suppressed) is given as 99%. On the same count and under the same terms, as for `O=C(O)C(F)(F)F.OC1CCCN(Cc2cccc(-c3ccc(-c4nc5cc(C(F)(F)F)ccc5[nH]4)cc3)c2)C1` (stereo not given), the figure is 100%; as for `Cc1cc(NC2CCCC2)nc(Nc2ccc(F)cc2)n1`, 100%. Still for that read-out and setting: as for `CCCCOc1c(CNCCCCCCNCc2ccc3ccccc3c2OCCCC)ccc2ccccc12.CS(=O)(=O)O`, the figure is 96%; as for `CCn1c(-c2nonc2N)nc2cnc(Oc3cccc(NC(=O)c4ccc(OCCN(C(C)C)C(C)C)cc4)c3)cc21`, 97%.

The next experiment deals with Plasmodium falciparum. The experiment is described as follows: GSK_TCMDC: Inhibition of Plasmodium falciparum Dd2 in whole red blood cells, using parasite LDH activity as an index of growth. Test compounds present at 2uM. The class given is functional.
In the case of `CCCCCCNC(=O)C1Cc2c([nH]c3ccc(Br)cc23)C2(CCN(Cc3ccccc3)CC2)N1` (stereo not given), the Inhibition stood at 75%. With `CCCCCN1CCCC(CNS(=O)(=O)c2cccc(C(=O)Nc3ccc(C(F)(F)F)cc3)c2)C1.O=C(O)C(F)(F)F` (stereo not given), the Inhibition is reported as 2%.

`COc1ccc2nc3cc(Cl)ccc3c(Nc3ccc(Sc4ccc(Nc5c6ccc(Cl)cc6nc6ccc(OC)cc56)cc4)cc3)c2c1.Cl` had an Inhibition of 94%. Turning to `COc1ccc(CCN(C)CCCOc2ccc(NC(=O)COc3cccc4sc5ccccc5c(=O)c34)cc2)cc1OC`, the Inhibition stood at 90%.

For the molecule `O=C(Nc1ccc(-c2ccc(-c3nc4ccccc4[nH]3)s2)cc1)c1ccncc1`, the Inhibition is 95%. `COc1ccc2nccc([C@@H](O)CN3CCC(NCc4cc5cccnc5[nH]4)CC3)c2n1.O=C(O)C(=O)O` came in with an Inhibition of 0%. `O=C(N[C@@H](Cc1ccccc1)C(=O)NC1CCCCCC1)c1ccc(O)c(-c2cccc(C(F)(F)F)c2)c1` displayed an Inhibition of 70%. Still for that read-out and setting: as for `CCOC(=O)c1[nH]c2cc(Cl)cc(Cl)c2c1/C=C/C(=O)Nc1ccc(-c2cnc(NC(C)=O)[nH]2)cc1`, the figure is 65%. Still for that read-out and setting: as for `CCCCOc1ccc(C(=O)C(CCC(CNC(C)(C)C)C(=O)c2ccc(OCCCC)cc2)CNC(C)(C)C)cc1.Cl` (stereo not given), the figure is 92%; as for `COC(=O)c1sc2ccccc2c1NC(=O)c1ccc(C)c(C)c1`, 48%. In turn, `CC(C)(CNC(=O)[C@@H]1CCCN(CCOc2ccc(F)c(F)c2)C1)c1nc(-c2ccc(Cl)c(O)c2)c(-c2ccncc2)[nH]1.Cl` yielded an Inhibition of 77%.

As for `CCOC(=O)CCCCOc1c(OC)cc(Cc2cnc(N)nc2N)cc1OC`, the Inhibition was 0%.

With `Cc1ccc2c(-c3ccc([N+](=O)[O-])o3)cc(C)nc2c1`, the Inhibition is on record as 47%. On to `Cc1oc(-c2cccc(Oc3ccccc3)c2)nc1CN(Cc1cnn(C)c1)C(C)C`, for which the Inhibition stood at 61%. Same read-out and setting: next, `CN1CCC(NCc2ccc(-c3cnc(NCc4ccccc4)nc3)cc2)CC1.O=C(O)C(F)(F)F`: 64%. With `CCOc1ccc2nc3cc([N+](=O)[O-])ccc3c(N)c2c1`, the Inhibition is given as 100%. Still for that read-out and setting: next, `Cc1cc(NCCC(=O)NCc2cccc(F)c2)nc(NCCc2ccc(F)cc2)n1.O=C(O)C(F)(F)F`: 2%; `COc1ccc2nccc(N(C)CC3(O)CCC(NCc4cc5c(cn4)OCCO5)CC3)c2n1.Cl` (stereo not given): 14%; `CCCCN1CC[C@@H](CCC(O)c2cc(OCCC)nc3ccc(OC)cc23)[C@@H](CC)C1.O=C(O)C(=O)O` (stereo not given in full): 99%. `O=C(Nc1cccc(OCc2ccccc2)c1)c1ccc(CN2CCC(Cc3ccccc3)CC2)cc1` displayed an Inhibition of 27%. For the molecule `Nc1ccc(Oc2ccc(Cc3cnc(N)nc3N)cc2)cc1`, the Inhibition is 5%.

For `COc1ccc(N2CCN(CCCCNC(=O)c3ccc(NC(=O)c4cc(C(F)(F)F)cc(C(F)(F)F)c4)cc3)CC2)cc1OC`, the Inhibition is on record as 100%.

Regarding `O=C(Nc1ccc(-c2nc3ccccc3[nH]2)cc1)c1ccc(S(=O)(=O)N2CCCCCC2)cc1`, the Inhibition is given as 21%. Molecule `COc1ccc(CCNCc2cc3c(C(C)(C)C)nn(-c4ccc(Cl)cc4)c3[nH]c2=O)cc1OC` registered an Inhibition of 99%. Still for that read-out and setting: next, `COc1cccc(OC)c1CN1CCC(N(C)CCCCCCCCCN2CCC(OC(=O)Nc3ccccc3-c3ccccc3)CC2)CC1`: 98%.

On to `CN(C)CCCN(C)c1cccc2c1nc(-c1cccnc1)n2CCNCc1ccccc1.O=C(O)C(F)(F)F`, for which the Inhibition was 88%.

As for `COc1ccccc1C1CCN(C2CCC(NC(=O)/C=C/c3cc(C(F)(F)F)cc(C(F)(F)F)c3)CC2)CC1` (stereo not given), the Inhibition was 21%. `COc1cccc(CC(=O)N2CCC(n3c(C)nc4ccc(F)cc43)CC2)c1` gave an Inhibition of 99%.

As to `Cc1ccc(C(NC(=O)C2CCCCC2)c2ccc3cccnc3c2O)cc1` (stereo not given), the Inhibition is 59%. Regarding `CC(=O)O.CC(C)c1ccc(C2CCN(CCCCNC(=O)c3ccc(NC(=O)c4ccc(C(F)(F)F)cc4)cc3)CC2)c(O)c1`, the Inhibition is reported as 100%. `COCCN1CCN(Cc2ccc(-c3ccc(-c4nc5cccc(C)c5[nH]4)s3)cc2)CC1.O=C(O)C(F)(F)F` yielded an Inhibition of 52%. Take `Cc1[nH]c(C)c(-c2ccc(OCc3cc(F)cc(F)c3)nc2)c(=O)c1Cl`: the Inhibition was 97%. As to `CC(=O)N[C@@H]1c2cc(C(C)=O)ccc2OC(C)(C)[C@@H]1O`, the Inhibition was 3%. Regarding `OC(COc1ccccc1-c1nc2ccccc2o1)CN1CCCN(CCc2ccccc2)CC1` (stereo not given), the Inhibition was 2%. `O=C(NC1CCN(Cc2ccccc2)CC1)c1ccc(-c2nc3cc(Cl)c(F)cc3[nH]2)cc1`: the Inhibition was 100%. Regarding `Nc1ncc(-c2ccc(F)cc2)cc1-c1nc2ccc(Cl)cc2[nH]1`, the Inhibition came out at 44%.

The molecule `O=C(O)C(F)(F)F.OC1CCCN(Cc2cccc(-c3ccc(-c4nc5cc(C(F)(F)F)ccc5[nH]4)cc3)c2)C1` (stereo not given) yielded an Inhibition of 91%.

`Cc1cc(NC2CCCC2)nc(Nc2ccc(F)cc2)n1` displayed an Inhibition of 74%. `CCCCOc1c(CNCCCCCCNCc2ccc3ccccc3c2OCCCC)ccc2ccccc12.CS(=O)(=O)O` registered an Inhibition of 89%.

In the case of `CCn1c(-c2nonc2N)nc2cnc(Oc3cccc(NC(=O)c4ccc(OCCN(C(C)C)C(C)C)cc4)c3)cc21`, the Inhibition came to 10%.

For the origin of these results see ChEMBL document CHEMBL1157539, “Thousands of chemical starting points for antimalarial lead identification” (Nature, 2010).
